This note sets out measurements from ChEMBL document CHEMBL1961873, “Compounds: GSK PKIS; Assays: Nanosyn kinase panel” (2012).

One assay deals with T1, Testis-specific serine/threonine-protein kinase 1 (Homo sapiens) (UniProt Q9BXA7).
T1 sequence (whole entry): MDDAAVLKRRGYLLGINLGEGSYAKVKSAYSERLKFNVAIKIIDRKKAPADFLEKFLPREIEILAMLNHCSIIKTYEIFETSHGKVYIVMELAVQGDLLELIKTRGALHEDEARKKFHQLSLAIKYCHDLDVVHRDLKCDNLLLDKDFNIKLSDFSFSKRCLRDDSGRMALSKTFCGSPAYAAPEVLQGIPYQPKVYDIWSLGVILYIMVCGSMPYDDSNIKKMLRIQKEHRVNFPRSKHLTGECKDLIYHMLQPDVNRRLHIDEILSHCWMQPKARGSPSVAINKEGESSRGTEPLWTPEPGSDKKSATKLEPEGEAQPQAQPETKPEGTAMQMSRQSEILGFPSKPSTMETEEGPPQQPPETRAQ
The settings on record: at 0.1 µM.
As to `Fc1ccc(-c2ncn(C3CCNCC3)c2-c2ccnc(Oc3ccccc3)n2)cc1`, the inhibition was determined as 2.36%.

As for `NS(=O)(=O)c1ccc(-c2ccc3c(NC(=O)C4CC4)n[nH]c3c2)cc1`, the inhibition was 0.11%.

On to `Cc1cc(-c2ccco2)cc(C)c1/C=C/c1cncc(-c2nn[nH]n2)c1`, for which the inhibition was 1.7%.

Turning to `CCn1c(-c2nonc2N)nc2c(C#CC(C)(C)O)ncc(OCC3CCNCC3)c21`, the inhibition came to 24.4%.

In the case of `NS(=O)(=O)c1ccc(N/C=C2\C(=O)Nc3ccc4ncsc4c32)cc1`, the inhibition worked out at 5.24%.

On to `COc1cc2c(cc1Nc1nc(Nc3ccsc3C(N)=O)c3cc[nH]c3n1)N(C(=O)CN(C)C)CCC2`, for which the inhibition came to 92.3%.

As to `Nc1nonc1-c1nc2cnccc2n1C1CCCCC1`, the inhibition stood at 0.17%.

`CCn1c(-c2nonc2N)nc2c(C#CCN)ncc(OCCCN)c21`: the inhibition is -0.75%.

As to `COc1cccc(-n2ncc3c(N/N=C/c4ccncc4)ncnc32)c1`, the inhibition was determined as 4.13%.

In the case of `CCn1c(-c2nonc2N)nc2c(C#CC(C)(C)O)ncc(OC[C@@H]3CCCN3)c21`, the inhibition turned out to be 20.6%.

Consider `COc1cccc(COc2cc(-n3cnc4ccccc43)sc2C(N)=O)c1`, for which the inhibition was -0.31%.

For `COc1cc(C=NNc2ncnc3c2cnn3Cc2ccccc2)ccc1O`, the inhibition was -3.19%.

For the compound `CCn1c(-c2nonc2N)nc2c(C#CC(C)(C)O)nc(O[C@@H](CN)c3ccccc3)cc21`, the inhibition is 85.5%.

As to `NC(=O)c1sc(-n2cnc3cc(C(F)(F)F)ccc32)cc1OCc1ccccc1Br`, the inhibition turned out to be 2.93%.

A further assay addresses T1, Testis-specific serine/threonine-protein kinase 1 (Homo sapiens). The settings on record: at 1 µM.
For the compound `Fc1ccc(-c2ncn(C3CCNCC3)c2-c2ccnc(Oc3ccccc3)n2)cc1`, the inhibition amounted to 1.65%.

As to `NS(=O)(=O)c1ccc(-c2ccc3c(NC(=O)C4CC4)n[nH]c3c2)cc1`, the inhibition is -0.04%.

As to `Cc1cc(-c2ccco2)cc(C)c1/C=C/c1cncc(-c2nn[nH]n2)c1`, the inhibition was determined as 2.37%.

Regarding `CCn1c(-c2nonc2N)nc2c(C#CC(C)(C)O)ncc(OCC3CCNCC3)c21`, the inhibition came to 73%.

On to `NS(=O)(=O)c1ccc(N/C=C2\C(=O)Nc3ccc4ncsc4c32)cc1`, for which the inhibition stood at 19.4%.

Regarding `COc1cc2c(cc1Nc1nc(Nc3ccsc3C(N)=O)c3cc[nH]c3n1)N(C(=O)CN(C)C)CCC2`, the inhibition was found to be 95.5%.

Take `Nc1nonc1-c1nc2cnccc2n1C1CCCCC1`: the inhibition was found to be 6.12%.

For the compound `CCn1c(-c2nonc2N)nc2c(C#CCN)ncc(OCCCN)c21`, the inhibition came to 11.3%.

Regarding `COc1cccc(-n2ncc3c(N/N=C/c4ccncc4)ncnc32)c1`, the inhibition was found to be 5.05%.

For `CCn1c(-c2nonc2N)nc2c(C#CC(C)(C)O)ncc(OC[C@@H]3CCCN3)c21`, the inhibition stood at 70.4%.

Take `COc1cccc(COc2cc(-n3cnc4ccccc43)sc2C(N)=O)c1`: the inhibition is -0.86%.

`COc1cc(C=NNc2ncnc3c2cnn3Cc2ccccc2)ccc1O`: the inhibition was -2.62%.

In the case of `CCn1c(-c2nonc2N)nc2c(C#CC(C)(C)O)nc(O[C@@H](CN)c3ccccc3)cc21`, the inhibition came out at 95.6%.

As to `NC(=O)c1sc(-n2cnc3cc(C(F)(F)F)ccc32)cc1OCc1ccccc1Br`, the inhibition turned out to be 3.05%.

The target in another assay is T2, Testis-specific serine/threonine-protein kinase 2 (Homo sapiens) (UniProt Q96PF2).
T2 sequence (whole entry): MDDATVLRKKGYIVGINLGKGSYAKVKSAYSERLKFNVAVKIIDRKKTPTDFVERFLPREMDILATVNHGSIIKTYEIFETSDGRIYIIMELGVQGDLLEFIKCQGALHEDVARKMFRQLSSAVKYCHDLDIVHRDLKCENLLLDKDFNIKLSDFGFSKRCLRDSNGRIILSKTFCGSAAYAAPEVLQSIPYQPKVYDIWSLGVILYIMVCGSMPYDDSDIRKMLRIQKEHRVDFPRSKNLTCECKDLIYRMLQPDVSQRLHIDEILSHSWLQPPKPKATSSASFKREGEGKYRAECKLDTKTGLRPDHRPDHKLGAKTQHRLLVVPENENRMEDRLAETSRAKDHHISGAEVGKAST
Conditions: at 0.1 µM.
In the case of `Fc1ccc(-c2ncn(C3CCNCC3)c2-c2ccnc(Oc3ccccc3)n2)cc1`, the inhibition is 0.82%.

In the case of `NS(=O)(=O)c1ccc(-c2ccc3c(NC(=O)C4CC4)n[nH]c3c2)cc1`, the inhibition is 1.09%.

With `Cc1cc(-c2ccco2)cc(C)c1/C=C/c1cncc(-c2nn[nH]n2)c1`, the inhibition is 1.46%.

Take `CCn1c(-c2nonc2N)nc2c(C#CC(C)(C)O)ncc(OCC3CCNCC3)c21`: the inhibition is 2.77%.

With `NS(=O)(=O)c1ccc(N/C=C2\C(=O)Nc3ccc4ncsc4c32)cc1`, the inhibition was found to be 1.13%.

In the case of `COc1cc2c(cc1Nc1nc(Nc3ccsc3C(N)=O)c3cc[nH]c3n1)N(C(=O)CN(C)C)CCC2`, the inhibition came to 59.4%.

As to `Nc1nonc1-c1nc2cnccc2n1C1CCCCC1`, the inhibition was -1.12%.

For `CCn1c(-c2nonc2N)nc2c(C#CCN)ncc(OCCCN)c21`, the inhibition was -0.97%.

`COc1cccc(-n2ncc3c(N/N=C/c4ccncc4)ncnc32)c1`: the inhibition worked out at 1.6%.

With `CCn1c(-c2nonc2N)nc2c(C#CC(C)(C)O)ncc(OC[C@@H]3CCCN3)c21`, the inhibition worked out at 4.9%.

Take `COc1cccc(COc2cc(-n3cnc4ccccc43)sc2C(N)=O)c1`: the inhibition was 0.72%.

Consider `COc1cc(C=NNc2ncnc3c2cnn3Cc2ccccc2)ccc1O`, for which the inhibition was -2.34%.

As for `CCn1c(-c2nonc2N)nc2c(C#CC(C)(C)O)nc(O[C@@H](CN)c3ccccc3)cc21`, the inhibition is 1.41%.

Consider `NC(=O)c1sc(-n2cnc3cc(C(F)(F)F)ccc32)cc1OCc1ccccc1Br`, for which the inhibition is 2.48%.

For a further assay, the target named is T2, Testis-specific serine/threonine-protein kinase 2 (Homo sapiens). Conditions: at 1 µM.
For `Fc1ccc(-c2ncn(C3CCNCC3)c2-c2ccnc(Oc3ccccc3)n2)cc1`, the inhibition turned out to be 0.7%.

On to `NS(=O)(=O)c1ccc(-c2ccc3c(NC(=O)C4CC4)n[nH]c3c2)cc1`, for which the inhibition was -2.52%.

As to `Cc1cc(-c2ccco2)cc(C)c1/C=C/c1cncc(-c2nn[nH]n2)c1`, the inhibition was 0.42%.

Take `CCn1c(-c2nonc2N)nc2c(C#CC(C)(C)O)ncc(OCC3CCNCC3)c21`: the inhibition worked out at 5.17%.

Regarding `NS(=O)(=O)c1ccc(N/C=C2\C(=O)Nc3ccc4ncsc4c32)cc1`, the inhibition worked out at 2.94%.

Regarding `COc1cc2c(cc1Nc1nc(Nc3ccsc3C(N)=O)c3cc[nH]c3n1)N(C(=O)CN(C)C)CCC2`, the inhibition is 91.2%.

For `Nc1nonc1-c1nc2cnccc2n1C1CCCCC1`, the inhibition is -2.07%.

In the case of `CCn1c(-c2nonc2N)nc2c(C#CCN)ncc(OCCCN)c21`, the inhibition was found to be 4.75%.

As to `COc1cccc(-n2ncc3c(N/N=C/c4ccncc4)ncnc32)c1`, the inhibition stood at 2.48%.

With `CCn1c(-c2nonc2N)nc2c(C#CC(C)(C)O)ncc(OC[C@@H]3CCCN3)c21`, the inhibition is 2.67%.

As to `COc1cccc(COc2cc(-n3cnc4ccccc43)sc2C(N)=O)c1`, the inhibition is -0.49%.

Take `COc1cc(C=NNc2ncnc3c2cnn3Cc2ccccc2)ccc1O`: the inhibition was -2.56%.

`CCn1c(-c2nonc2N)nc2c(C#CC(C)(C)O)nc(O[C@@H](CN)c3ccccc3)cc21`: the inhibition was determined as 14.8%.

Turning to `NC(=O)c1sc(-n2cnc3cc(C(F)(F)F)ccc32)cc1OCc1ccccc1Br`, the inhibition is 1.1%.
